Experimental data published in PubChem BioAssay (EPA / NIEHS).
Inconclusive results are not listed. Active and inactive are the calls of the source. Rule for the calls: active = hit-call score of the fitted dose curve at least 0.9, where 1 is the maximum; inconclusive = response in the unintended direction; inactive = score below 0.9.

How the values were obtained:
[1] = tested on: rat Norepinephrine Transporter (NET), gene 83511; assay: NVS_TR_rNET: NovaScreen (NVS) Transporter Assay for rat Norepinephrine Transporter (NET) (AID 2283373)
Summary of the method: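 Competitive radioligand displacement at the rat NET using forebrain membrane preparations, 1 h incubation, filter-based scintillation readout. Primary testing in duplicate at a single 25 uM concentration; confirmed actives retested across concentrations.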

[2] = target: Agonist Androgen Response Element (ARE), AR (gene 367) (UniProt P10275); assay: OT_AR_ARELUC_AG_1440: Odyssey Thera (OT) 24-hour CHO-K1 Luciferase Assay for Agonist Androgen Response Element (ARE) (AID 2283379)
Summary of the method: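 Readout: luciferase bioluminescence from CHO-K1 ARE-luc cells, measured 24 h post-dosing; agonism = increased mean luminescence vs DMSO controls, fitted in positive direction.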

Sequence of Agonist Androgen Response Element (ARE), AR (gene 367) (P10275 whole entry, looked up): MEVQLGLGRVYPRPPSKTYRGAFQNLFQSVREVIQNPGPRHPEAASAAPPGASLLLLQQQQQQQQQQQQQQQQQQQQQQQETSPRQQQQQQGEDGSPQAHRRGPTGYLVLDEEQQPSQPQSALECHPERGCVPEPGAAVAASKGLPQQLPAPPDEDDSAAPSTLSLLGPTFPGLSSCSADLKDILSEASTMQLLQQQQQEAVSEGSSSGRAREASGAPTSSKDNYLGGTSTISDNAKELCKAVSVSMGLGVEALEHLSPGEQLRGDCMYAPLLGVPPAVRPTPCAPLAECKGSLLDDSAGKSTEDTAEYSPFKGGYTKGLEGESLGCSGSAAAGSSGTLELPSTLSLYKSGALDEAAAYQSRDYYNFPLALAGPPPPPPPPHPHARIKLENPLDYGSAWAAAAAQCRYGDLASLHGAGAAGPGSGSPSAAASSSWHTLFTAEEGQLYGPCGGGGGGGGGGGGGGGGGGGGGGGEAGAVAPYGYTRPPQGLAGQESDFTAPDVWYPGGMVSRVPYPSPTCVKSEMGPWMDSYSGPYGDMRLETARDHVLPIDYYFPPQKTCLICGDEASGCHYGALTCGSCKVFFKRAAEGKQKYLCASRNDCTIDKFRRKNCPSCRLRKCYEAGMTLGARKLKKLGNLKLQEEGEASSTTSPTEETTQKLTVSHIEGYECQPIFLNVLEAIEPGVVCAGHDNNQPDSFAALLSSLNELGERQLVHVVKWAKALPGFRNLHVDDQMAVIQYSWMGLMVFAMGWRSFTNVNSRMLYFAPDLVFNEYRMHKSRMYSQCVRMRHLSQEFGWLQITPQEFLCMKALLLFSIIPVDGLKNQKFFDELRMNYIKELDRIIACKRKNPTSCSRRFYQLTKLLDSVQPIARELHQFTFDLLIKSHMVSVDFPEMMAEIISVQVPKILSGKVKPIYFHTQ

Q: How did the outcome [1] turn out when `Cn1c(-c2ccccc2)cc(-c2ccccc2)[n+]1C` was run?
A: inactive

Q: `Cc1cc(C)nc(Nc2ccccc2)n1` was tested. Which AC50 [1] did it give?
A: 6.21 µM (active)

Q: How did the outcome [2] turn out when `Nc1c(Cl)c(F)nc(OCC(=O)O)c1Cl` was run?
A: inactive

Q: With `Clc1cccc(C(Cl)(Cl)Cl)n1` as the compound, how does the outcome [2] read?
A: inactive
